# Measurements from ChEMBL document CHEMBL3433997, “St. Jude Leishmania screening dataset” (2016).
# Target: Glucose transporter (Leishmania mexicana) (UniProt O61059)
# Assay: ST_JUDE_LEISH: Cytotoxicity at 2uM final concentration against transgenic Leishmania Mexicana promastigotes LmGT2 that are glucose transport deficient and complemented with the L. Mexicana glucose transporter 2. Activity is measured by DNA content using SYBR green in vitro
# Assay type: functional
row,Structure (SMILES),inhibition [%]
1,CCC(C)NC(=O)CN1CN(c2ccccc2)C2(CCN(C(=O)c3ccc4ccccc4c3)CC2)C1=O (stereo not given),-0.96
2,COc1ccc(CCNCCCCCCNCCc2cccc([N+](=O)[O-])c2)cc1OC,3.28
3,Cc1ccc(C(=O)Cn2nc(-c3ccc(C)c(S(=O)(=O)N4CCCCC4)c3)ccc2=O)cc1,6.75
4,Cc1cc(=NN=Cc2ccccc2F)c2cc(F)ccc2[nH]1,0.82
5,COc1cc(NC(=O)N2CCOC(CCN3CCC4(CCc5ccccc54)CC3)(c3ccc(Cl)c(Cl)c3)C2)cc(OC)c1 (stereo not given),1.53
6,CN(CC(=O)Nc1cc(C(F)(F)F)ccc1-n1cncn1)Cc1ccc2ccccc2c1,1.8
7,Cc1ccc2[nH]ncc2c1N(CC1CCCCC1)c1ccnc(Nc2ccc(OCC(O)CN3CC=CCC3)cc2)n1 (stereo not given),-0.59
8,CN1CCN(Cc2ccc(-c3ccc4c(Nc5ccc(F)cc5Cl)ccnc4c3)o2)CC1,1.39
9,COc1cc2nc(N3CCC(CCCC4CCNCC4)CC3)nc(NCc3ccccn3)c2cc1OC,57.1
10,O=C(/C=C/c1ccc(C(F)(F)F)cc1)NCCCCCN1CCCN(C(=O)Nc2cccc(Cl)c2)CC1,1.47
11,COc1ccc(NC(=O)c2ccc(-c3ccc(-c4cccnc4)cc3)c(C)c2)cc1OCCN(C)C,0.84
12,CCNc1cc(C(=O)N[C@@H](Cc2cccc(Cl)c2)[C@H](O)CNC(C)CCCC(C)C)cc(N2CCCCS2(=O)=O)c1 (stereo not given in full),-4.25
13,COc1cc(NC(=O)/C=C/c2cc(F)cc(F)c2F)cc(OCCN2CCC3(CC2)OCCO3)c1,1.7
14,COc1cccc(CNc2noc(-c3c(-c4ccccc4)noc3C)n2)c1OC,2.76
15,O=C(NC(=S)NCc1ccncc1)c1ccccc1,1.6
16,COc1ccc2c(NN=Cc3ccncc3)ccnc2c1,-0.6
17,O=C(O)c1ccc(-c2c[nH]c3ncc(-c4ccc(Cl)cc4)cc23)cc1,-0.05
18,COc1cc2c(Nc3ccc(NC(=O)c4ccccc4)cc3)ncnc2cc1OCCCN1CCOCC1,4.08
19,CCC(C)CN1CCN(c2cc(NC(=O)c3cccs3)ccn2)C(C)C1 (stereo not given),1.68
20,Cc1cc(=NN=Cc2ccccc2Cl)c2cccc(C)c2[nH]1,-1.14

row,Structure (SMILES),inhibition [%]
1,CC1(C)N=C(N)N=C(N)N1OCCCOc1cccc(C(=O)O)c1,3.22
2,CCCCCCN1CCC(NCc2ccc(Cl)cc2)CC1,4.28
3,O=C(NCc1ccccn1)C(c1cc2ccccc2o1)N1CCN(C(c2ccccc2)c2ccccc2)CC1 (stereo not given),2.55
4,Cc1ccccc1C1CCN(C2CCC(NC(=O)C3=Cc4cc(Cl)ccc4OC3)CC2)CC1 (stereo not given),1.59
5,Cc1ccccc1C1CCN(c2ccc(C(=O)NC3CC3)cn2)CC1,0.57
6,CCOC(=O)c1cccc(NC(=N)Nc2nc(C)cc(NCCc3ccccc3)n2)c1,5.39
7,CN1CCCN(Cc2ccc(-c3cccc(NC(=O)c4ccc(C#N)cc4)c3)cc2)CC1,-1.1
8,O=C(Nc1ccc(Cl)cc1)Nc1ccc(-c2csc(-c3nc4ccccc4[nH]3)c2)cc1,0.83
9,CC(N)(Cc1ccc(O)cc1)c1nnn[nH]1 (stereo not given),-0.23
10,C(=C(c1cccs1)c1cccs1)c1ccc(CNC2CCN(Cc3ccccc3)CC2)cc1,5.77
11,ON=C1CCc2cc(-c3cc(-c4ccc(OC5CCNCC5)cc4)oc3-c3ccncc3)ccc21,-0.04
12,COc1ccccc1-c1ccc(CNC(=O)C(CN2CCN(C)CC2)c2ccccc2)cc1 (stereo not given),2.44
13,O=[N+]([O-])c1cccc(-c2nc(-c3ccc(Br)cc3)[nH]c2-c2ccc(Br)cc2)c1,1.57
14,CC(Oc1c(C2CCN(CCCCNC(=O)c3ccc(-c4ccc(C#N)cc4)cc3)CC2)ccc2c1CCCC2)C(N)=O (stereo not given),0.3
15,O=C(CNCC1CCCCC1)Nc1cc(C(F)(F)F)ccc1Cl,1.07
16,O=C(c1cc(-c2ccccc2O)on1)N1CCN(C(c2ccccc2)c2ccccc2)CC1,0.34
17,CN1CCN(c2cc3c(cc2Cl)CCN3C(=O)Cc2ccc(NC(=O)Nc3cccc4ccccc34)cc2)CC1,-1.64
18,COC(=O)c1cc(C(O)CNC(C)CCCc2ccccc2)ccc1O (stereo not given),-0.85
19,Cc1[nH]c(C)c(-c2ccc(Oc3ccc(F)cc3)cc2)c(=O)c1Br,2.46
20,Cc1c(CNCCCNc2cc(=O)c3ccccc3[nH]2)sc(C(F)=C(F)F)c1Br,5.8
